# TDP1 cell CPT = DT40-hTDP1 cell growth loss with CPT; Potency, µM (doses to about 46.2 µM), actives largely listed as inhibitors; AID 686979; 12% of 420,000 active; chicken DT40 Tdp1-/-;hTDP1 cells + 20 nM CPT, ATP luminescence, 48 h; note: nearly all actives have a fitted effect of over 55% in size
#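 Cell growth measured by CellTiter-Glo luminescence after a minimum 48 h, 37 C compound exposure with 20 nM CPT in Tdp1-knockout DT40 cells stably expressing hTDP1, seeded 400/well; qHTS titration format.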
# HepG2 tox = counter-screen for TGF-b inhibitors: cytotoxicity in HepG2 cells; 0.76% of 410,000 active; AID 588856; Potency, µM (doses to about 46.1 µM), usual class: cytotoxic; HepG2 CAGA-GFP viability, ATP luminescence, 18 h
#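 HepG2 CAGA-GFP cells (1000/well, DMEM with 1% FBS) received compound, then TGF-beta at 500 pg/mL final, and were incubated 18 hours at 37 degrees C. Viability was read by CellTiter-Glo luminescence. Media-only wells were set as complete cell-killing and DMSO as no toxicity.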
# HT1080 IDH1KD tx = HT-1080 IDH1 knockdown cell toxicity (counter line); HT-1080 IDH1 knockdown viability, ATP luminescence, 48 h; Potency, µM (series often up to 46.1 µM), usual class: cytotoxic; 2% of 360,000 active
#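 Viability of IDH1-knockdown HT-1080 fibrosarcoma cells was assessed by CellTiter-Glo after 48 h at 37 °C with titrated compound; concentration-effect curves were classified by fit quality and response size.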
# TGFb SMAD3 inh = blocks TGF-b signaling; HepG2 CAGA-GFP TGF-b/SMAD3 reporter, GFP fluorescence, 18 h; TGF-beta stimulated, 500 pg/mL final; Potency, µM (highest dose often 46.1 µM), actives largely listed as inhibitors; 1.2% of 410,000 active; AID 588855; note: nearly all actives have a fitted effect of over 65% in size
#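 Using HEPG2 CAGA-GFP reporter cells at 1000 cells/well, we pinned test compounds, stimulated with recombinant TGF-beta (500 pg/mL final) and measured total well GFP after 18 h.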
# HT1080NT lethal = kills 2HG-producing HT-1080-NT fibrosarcoma cells; HT-1080-NT fibrosarcoma viability, CellTiter-Glo ATP luminescence, 48 h; Potency, µM (series often up to 46.1 µM), most hits filed as cytotoxic; 1.6% of 360,000 active; AID 686970;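 note: NT is the 2HG producing partner of a matched IDH1 knockdown line; nearly all actives have a fitted effect of over 55% in size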
#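 Viability by CellTiter-Glo luminescence after 48 h compound exposure at 37C of HT-1080-NT cells (750/well, RPMI, 5% FBS). % activity scaled between DMSO wells and medium-only wells, then curve-fitted and categorized by curve class.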
# TDP1 cell noCPT = qHTS for Inhibitors of human tyrosyl-DNA phosphodiesterase 1 (TDP1): qHTS in cells in absence of CPT | DT40 Tdp1-/- hTDP1 cells, no CPT, ATP luminescence, 48 h | AID 686978, 2013 | 15% of 420,000 active | Potency, µM (top dose mostly 46.2 µM), usual class: inhibitors; note: nearly all actives have a fitted effect of over 55% in size
#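 Growth of hTDP1-complemented DT40 Tdp1-knockout cells is measured by ATP luminescence after at least 48 hr compound exposure at 37 °C, with DMSO substituting for the 20 nM CPT used in the parallel screen.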
# Hits are given with their value; i = inactive; ? = inconclusive; nt = no result shown. In the library only some 17% were active in any assay of this set; here they are far more common. Calls come from the whole dose curve; as a rule, active = well fitted curve in the direction sought with a large enough effect; inconclusive = small, poorly fitted or top-dose-only effect, or another doubt; inactive = no such curve, though single readings can be large; an effect the other way counts as inactive or inconclusive.
SMILES,TDP1 cell CPT,HepG2 tox,HT1080 IDH1KD tx,TGFb SMAD3 inh,HT1080NT lethal,TDP1 cell noCPT
O=C(N/N=C/c1ccc(Cl)cc1)c1cc2c(s1)-c1ccccc1CC2,3.7µM,i,?,i,?,5.2µM
COc1ccccc1C1CCCN1Cc1nc(-c2ccc(C)s2)oc1C (stereo not drawn),18µM,i,?,?,i,?
COC(=O)N1CCCCC1c1cc(C(=O)Nc2cccc3c2CCCC3)no1 (stereo not drawn),?,i,i,i,i,?
Cn1c(=O)c(Nc2ccc(Cl)cc2)c2c3c(cccc31)C(=O)c1ccccc1-2,?,i,i,i,i,18µM
COc1ccccc1-c1ccc2c(c1)C(C)(Cc1ccc(F)c(Cl)c1)C(=O)N2 (stereo not drawn),?,i,?,?,?,?
Cc1ccc(/C=C2\SC(=S)N(CCC(=O)NNC(=O)c3ccccc3O)C2=O)cc1,?,i,i,i,?,?
COc1cccc(C(=O)/C=C/Nc2ccc(S(=O)(=O)Nc3cccc(C(C)=O)c3)cc2)c1,18.4µM,i,i,i,i,16.4µM
O=[N+]([O-])c1ccc(-c2cnc(SC(c3ccccc3)c3ccccc3)[nH]2)cc1,?,i,21µM,?,23µM,?
CCc1ccccc1NC(=O)CSc1nc2n[nH]c(C)c2c(=N)n1-c1cccc(C)c1,7.31µM,i,nt,?,nt,3.66µM
CC(C)C1C(=O)N(Cc2cn(CC3CCCCC3)nn2)CCS(=O)(=O)N1Cc1ccc(-c2cccc(CO)c2)cc1 (stereo not drawn),18.4µM,i,?,?,?,8.2µM
COc1ccccc1-c1cnc(C(O)c2c(C)cccc2C)[nH]1 (stereo not drawn),?,i,i,i,i,i
CSCCC(NC(=O)c1ccco1)C(=O)N1CC(C)OC(C)C1 (stereo not drawn),i,i,i,i,i,i
COc1ccc(C(=O)Nn2c(C)nc3ccccc3c2=O)cc1[N+](=O)[O-],i,i,i,i,i,i
COc1ccc(CCC(=O)NO)cc1,11µM,i,nt,i,nt,16µM
CCn1cc(S(=O)(=O)Nc2cc(F)ccc2C)cn1,i,i,i,?,i,i
Cc1ccc(-c2nc3c4ccccc4ccn3c2CN2CCCCC2)cc1,23µM,i,i,?,i,23µM
CCOCCn1c(=O)c2c(nc3n2CC(C)CN3Cc2ccccc2)n(C)c1=O (stereo not drawn),?,i,i,i,i,?
CC(C)CN(C(=O)COC(=O)CNC(=O)c1ccccc1F)c1c(N)n(Cc2ccccc2)c(=O)[nH]c1=O,i,i,i,i,i,i
C/C(=N\NC(=O)CCCC(=O)O)c1c(-c2ccccc2)c2cc(Cl)ccc2[nH]c1=O,i,i,i,i,i,i
Cc1cc(NC(=O)CCSc2nc(-c3ccco3)cc(C(F)(F)F)n2)no1,i,i,?,?,?,i
CCC(C)c1ccccc1OCCCNC1CCCC1 (stereo not drawn),?,i,i,?,i,18µM
CC1=NN(C(=O)c2cccc(Cn3nc(C)c([N+](=O)[O-])c3C)c2)C(O)(C(F)(F)F)C1 (stereo not drawn),i,i,5µM,i,7.9µM,?
CCOc1ccc(S(=O)(=O)N2CCN(C(=O)CCOc3ccccc3C)CC2)cc1,?,i,i,i,i,18.4µM
Cc1ncoc1C(=O)Nc1ccc(Oc2ccccc2)cc1,i,i,i,i,i,i
COc1ccc(C(=O)C[C@@H]2OC[C@H](Cc3ccccc3)N2S(=O)(=O)c2ccc(C)cc2)cc1OC,?,nt,i,nt,i,?
SMILES,TDP1 cell CPT,HepG2 tox,HT1080 IDH1KD tx,TGFb SMAD3 inh,HT1080NT lethal,TDP1 cell noCPT
Cc1onc(-c2ccccc2)c1C(=O)N1CCN(Cc2ccccc2)CC1,i,i,i,i,i,?
C[C@H](c1ccccc1)N1C[C@H](COCc2ccccc2)Oc2cc(N3CCC[C@H]3C(N)=O)ccc2S1(=O)=O,?,nt,?,nt,i,16µM
COc1ccc(CNC(=O)c2cc3sccc3n2Cc2ccc(C)cc2)cc1,i,i,nt,i,nt,i
Cc1cc(NC(=O)c2ccc(-c3ccccc3[N+](=O)[O-])o2)no1,?,i,i,i,i,?
c1ccc2c(Nc3ccc4c(c3)OCCO4)c3c(nc2c1)CCC3,23µM,i,i,?,i,15µM
Cc1cc(-c2ccccc2)nc(N/N=C/c2ccc([N+](=O)[O-])cc2)n1,?,i,i,i,i,?
Cc1ccc(S(=O)(=O)Nc2ccccc2C(=O)N2CCCCC2)cc1,i,i,i,i,i,i
CCCCn1c(SCC(=O)Nc2ccc(NC(C)=O)cc2)nc2ccccc2c1=O,i,i,i,i,i,?
COc1ccc(Cl)cc1NC(=O)N1CCN(Cc2cc(=O)n3nc(-c4ccccc4)sc3n2)CC1,i,i,nt,i,nt,i
CCOc1ccc(NC(=O)Nc2cccn(Cc3ccccc3)c2=O)cc1,?,i,?,i,?,15µM
CCN/C=C(\C#N)S(=O)(=O)c1ccc(Br)cc1,i,i,i,i,i,i
Cc1cc(C)c(NC(=O)CSc2ccc(-c3ccccn3)nn2)c(C)c1,23µM,i,i,i,i,23µM
Cc1ccccc1Nc1c(-c2ccncc2)nc2ccc(Br)cn12,23µM,i,i,?,i,18µM
COc1ccc(CCNC(=O)c2ccc(N(C)S(=O)(=O)c3ccc(C)cc3)cc2)cc1OC,21µM,i,i,i,?,21µM
Cc1ccccc1OCCC(=O)Nc1ccc(S(=O)(=O)N2CCCC2)cc1,20.6µM,i,i,i,i,14.6µM
O=C(Cn1nnnc1-c1ccccc1F)Nc1ccc(F)c(F)c1,i,i,nt,i,nt,i
Oc1ccccc1-c1nnc(COc2ccccc2)o1,?,i,i,i,i,i
CC(C)(C)c1ccccc1OCCOCCN1CCCCCC1,?,i,?,i,i,15µM
Cc1ccc(C2(CCN)CCOC(C(C)C)C2)cc1 (stereo not drawn),23µM,i,i,i,i,?
Cc1ccc(C2c3[nH]c4ccccc4c3CCN2C(=O)CCc2ccccc2)cc1 (stereo not drawn),?,i,nt,?,nt,21µM

# Assay outcomes (PubChem)
